Reference: PubChem BioAssay

Tests used:
[1] = system: Botulinum neurotoxin type F light chain protease (Clostridium botulinum); test: Clostridium botulinum type F light chain protease inhibitors, microsphere substrate cleavage, validation (AID 588459); conditions: multiplex microsphere protease substrate cleavage assay, flow cytometry; at 10 µM; active compounds read high
[2] = target: Botulinum neurotoxin type A (Clostridium botulinum) (UniProt P0DPI0); test: BoNT/A light chain protease inhibitors, biochemical, multiplex microsphere flow cytometry, validation set (AID 588460); conditions: at 10 µM, active compounds read high
Chain of Botulinum neurotoxin type A (Clostridium botulinum) (P0DPI0 whole entry, looked up): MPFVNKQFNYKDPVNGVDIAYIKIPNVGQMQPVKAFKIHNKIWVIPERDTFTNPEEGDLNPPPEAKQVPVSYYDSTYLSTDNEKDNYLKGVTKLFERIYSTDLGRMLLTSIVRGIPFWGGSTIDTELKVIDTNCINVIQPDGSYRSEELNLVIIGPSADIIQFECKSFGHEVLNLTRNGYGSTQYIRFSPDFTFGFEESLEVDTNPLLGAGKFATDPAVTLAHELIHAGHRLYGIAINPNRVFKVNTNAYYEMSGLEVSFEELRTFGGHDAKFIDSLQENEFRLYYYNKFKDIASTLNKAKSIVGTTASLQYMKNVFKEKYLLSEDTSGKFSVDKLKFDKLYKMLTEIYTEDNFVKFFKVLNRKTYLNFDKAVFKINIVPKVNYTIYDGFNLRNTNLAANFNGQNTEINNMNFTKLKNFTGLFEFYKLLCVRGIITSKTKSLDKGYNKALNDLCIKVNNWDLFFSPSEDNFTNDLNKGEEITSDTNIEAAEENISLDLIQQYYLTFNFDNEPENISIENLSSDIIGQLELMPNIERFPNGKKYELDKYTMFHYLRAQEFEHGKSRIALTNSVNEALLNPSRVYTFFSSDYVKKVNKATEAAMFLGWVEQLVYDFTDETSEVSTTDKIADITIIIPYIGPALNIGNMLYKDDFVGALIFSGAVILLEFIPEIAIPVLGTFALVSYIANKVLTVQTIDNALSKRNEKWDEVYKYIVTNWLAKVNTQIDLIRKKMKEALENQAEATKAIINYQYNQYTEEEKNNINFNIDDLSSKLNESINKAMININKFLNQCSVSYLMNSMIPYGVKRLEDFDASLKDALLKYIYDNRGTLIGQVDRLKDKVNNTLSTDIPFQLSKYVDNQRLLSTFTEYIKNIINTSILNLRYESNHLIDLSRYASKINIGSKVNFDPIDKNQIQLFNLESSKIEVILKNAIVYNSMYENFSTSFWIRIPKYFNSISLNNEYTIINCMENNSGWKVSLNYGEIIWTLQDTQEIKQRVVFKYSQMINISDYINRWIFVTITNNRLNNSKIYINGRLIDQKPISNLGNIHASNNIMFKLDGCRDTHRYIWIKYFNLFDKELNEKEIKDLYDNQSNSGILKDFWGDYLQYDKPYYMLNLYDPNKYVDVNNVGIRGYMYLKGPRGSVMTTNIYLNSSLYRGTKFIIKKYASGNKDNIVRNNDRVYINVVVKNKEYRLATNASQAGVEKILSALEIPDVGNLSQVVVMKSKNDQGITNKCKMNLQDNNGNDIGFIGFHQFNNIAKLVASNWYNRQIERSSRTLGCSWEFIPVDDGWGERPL

[3] = target: Lethal factor (Bacillus anthracis) (UniProt P15917); test: Bacillus anthracis lethal factor inhibition, microsphere flow cytometry protease assay, validation at 10 µM (AID 588461); conditions: multiplex microsphere protease cleavage assay, active compounds read high
Chain of Lethal factor (Bacillus anthracis) (P15917 whole entry, looked up): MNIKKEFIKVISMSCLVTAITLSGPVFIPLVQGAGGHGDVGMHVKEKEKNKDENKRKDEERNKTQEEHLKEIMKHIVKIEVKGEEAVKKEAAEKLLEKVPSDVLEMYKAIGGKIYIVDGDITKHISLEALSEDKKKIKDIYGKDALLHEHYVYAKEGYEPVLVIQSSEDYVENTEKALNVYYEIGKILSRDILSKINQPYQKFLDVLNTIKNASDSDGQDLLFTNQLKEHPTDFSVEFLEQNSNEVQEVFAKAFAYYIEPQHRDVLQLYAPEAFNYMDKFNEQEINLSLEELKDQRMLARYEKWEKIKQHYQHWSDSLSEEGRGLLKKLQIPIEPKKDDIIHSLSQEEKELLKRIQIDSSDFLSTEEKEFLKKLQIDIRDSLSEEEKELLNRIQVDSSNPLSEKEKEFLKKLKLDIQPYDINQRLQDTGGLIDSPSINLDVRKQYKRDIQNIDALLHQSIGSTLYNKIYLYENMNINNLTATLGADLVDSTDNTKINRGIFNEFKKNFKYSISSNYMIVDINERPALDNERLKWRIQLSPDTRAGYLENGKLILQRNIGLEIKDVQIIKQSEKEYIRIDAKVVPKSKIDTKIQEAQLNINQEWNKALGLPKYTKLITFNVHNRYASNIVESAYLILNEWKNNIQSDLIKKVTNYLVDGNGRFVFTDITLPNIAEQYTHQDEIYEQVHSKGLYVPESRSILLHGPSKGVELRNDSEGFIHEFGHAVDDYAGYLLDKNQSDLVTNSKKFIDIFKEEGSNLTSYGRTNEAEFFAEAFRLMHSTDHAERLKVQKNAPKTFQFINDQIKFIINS

Measured: inhibition

Cc1ccc2c(c1C)NC(C(=O)O)C1CC=CC21 (stereo not drawn)
inactive: [1] -5.3% | [2] -1.9% | [3] -13.2%

O=C(CCCN1C(=O)/C(=C\c2cccc(Br)c2)SC1=S)Nc1cccnc1
inactive: [1] -1.7% | [2] -0.3% | [3] 2.4%

COC(=O)c1ccccc1NC(=O)NCc1ccccc1
inactive: [1] 2.7% | [2] 0.1% | [3] 0.8%

CN1CCCN(C(c2ccccc2)c2ccc(Cl)cc2)CC1 (stereo not drawn)
inactive: [1] 3.2% | [2] -1.8% | [3] -8.8%

O=C1CCCC(=O)C1=Cc1c[nH]c2ccccc12
inactive: [1] 3% | [2] 0.4% | [3] -6.4%

CC(=O)OCC(=O)[C@@]12OC3(CCCC3)O[C@@H]1C[C@H]1[C@@H]3CCC4=CC(=O)C=C[C@]4(C)[C@@]3(F)[C@@H](O)C[C@@]12C
inactive: [1] 0.8% | [2] -0.9% | [3] -0.7%

COc1cc2oc(-c3ccc(O)cc3)cc(=O)c2c(OC)c1O
inactive: [1] -1.9% | [2] -0.3% | [3] -2.3%

COCC1CCCN(Cc2cn[nH]c2-c2cc3ccccc3o2)C1 (stereo not drawn)
inactive: [1] -0.1% | [2] -1.5% | [3] -3.9%

COc1ccc(NS(=O)(=O)c2ccc(N)cc2)nn1
inactive: [1] 7.2% | [2] 2% | [3] -0.1%

OCCC1CN(Cc2nc(-c3ccccc3)cs2)CCN1Cc1ccc(F)cc1 (stereo not drawn)
inactive: [1] 3.5% | [2] 0.9% | [3] 8.5%

COc1ccc(C2OC[C@H]3O[C@H](O)[C@H](NC(C)=O)[C@@H](O)[C@@H]3O2)cc1 (stereo partly drawn)
inactive: [1] -3.6% | [2] -1.7% | [3] -9.6%
